These results are taken from PubChem BioAssay (NCI).

About 83,000 compounds went through this panel and 20% of them were active in at least one assay; those are over-represented in the sample as a whole.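 The test compound was applied at a single concentration to cells in 96-well plates for 48 hours, and percent growth was recorded.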 Unmarked numbers belong to inactive results. Calls of active or inactive are those of the source. Rule for the calls: active = growth percent below 10; inactive = the rest.

Common to all, as to test: NCI-60 one-dose screen, 48 h (100 = growth as untreated, 0 = no growth, -100 = all killed)
Settings in all cases: 10 µM unless noted

Test [1] relates to SR leukemia.
The test system of test [2] is RPMI-8226 leukemia.
Test [3] deals with OVCAR-8 ovarian.
The test system of test [4] is OVCAR-5 ovarian.
In test [5] the test system is OVCAR-4 ovarian.
For test [6], the system named is SK-OV-3 ovarian.
The test system of test [7] is IGROV1 ovarian.
The test system of test [8] is OVCAR-3 ovarian.
Test [9] relates to HS 578T breast.
Test [10] concerns NCI/ADR-RES ovarian.
Test [11] concerns T-47D breast.
The subject of test [12] is BT-549 breast.
Test [13] relates to MDA-MB-435 melanoma.
The test system of test [14] is SW-620 colon.
Test [15] relates to MCF7 breast.
The subject of test [16] is HCT-116 colon.
Test [17] deals with HCC-2998 colon.
The subject of test [18] is KM12 colon.
The test system of test [19] is MDA-MB-468 breast.

On to `Cc1ccc(-c2nc(C#N)c(S(=O)(=O)N3CCN(S(=O)(=O)c4ccc(Cl)cc4)CC3)o2)cc1`, for which the growth in [1] is 47.3%; in test [2], 97%; in test [3], 82.2%; in test [4], 105%; in [5], 86.8%; in [6], 87.2%. Besides, the growth was 95.8% in [7]; 114% in test [8]; 65.2% in test [9]; 91% in test [10]; 92.1% in test [11]; 99.8% in test [12]. For the same compound, the growth in [13] is 94.8%; in test [14], 109%; in [15], 75.8%; in test [16] it was 84.9%; in test [17] it was 106%; in test [18], 109%. The growth in [19] was 61.9%.
In the case of `COc1ccc(-c2ccnc(SCc3cc4ccccc4[nH]c3=O)n2)cc1`, the growth is 14.9% in test [1]; 65.5% in [2]; 56.3% in test [3]; 82.1% in test [4]; 41.5% in test [5]; 82.4% in test [6]. Further, the growth was 75% in [7]; 81.6% in test [8]; 48.2% in test [9]; 26.9% in test [10]; 70.2% in [11]; 29.7% in [12]. For the same compound, the growth in test [13] is 1.7% (active); in test [14], 35.1%; in test [16] it was 31%; in test [17], 59.6%; in [18], 57.3%; in test [19], 6.26% (active).
On to `CN(C)CCn1c2ccccc2c2nc3cc4ccccc4cc3nc21`, for which the growth in test [1] was 5.18% (active); in test [2], 14.4%; in test [3], -46.8% (active); in [4], 8% (active); in [5], 48%; in [6] it was 45.5%. Besides, the growth in test [7] was -9.73% (active); in test [8], 46.6%; in [9] it was 42.7%; in [10], -19.4% (active); in test [11], 45.3%; in test [12] it was 52.8%. Also, the growth was -67% (active) in test [13]; -58.3% (active) in [14]; -9.03% (active) in test [15]; -61.4% (active) in [16]; -82.1% (active) in test [17]; 4.87% (active) in [18]. Moreover, the growth in test [19] was 23.7%.
Regarding `N/N=C(\N)c1c(N)nc(=S)[nH]c1-c1ccc(Cl)cc1Cl`, the growth in [1] is 97.3%; in test [2] it was 109%; in test [3], 110%; in [4], 108%; in [5], 105%; in [6] it was 86.7%. The growth in [7] is 106%; in [8] it was 109%; in test [9], 100%; in test [10], 114%; in [11], 92.6%; in [12], 100%. The growth in test [13] was 111%; in test [14], 106%; in test [15], 95.6%; in test [16] it was 113%; in test [17] it was 103%; in [18], 105%. Further, the growth in test [19] was 110%.
On to `C=C1CCC2C3(C)COC(c4ccccc4)OC3CCC2(C)C1CC(NCc1ccccc1)C1=CCOC1=O` (stereo not given), for which the growth in [1] is 68.6%; in [2], 34.1%; in test [3], 82.9%; in test [4] it was 87.5%; in test [5], 82.8%; in [6], 79.9%. Further, the growth in test [7] is 90.6%; in test [8] it was 83%; in test [9] it was 78%; in test [10] it was 77.7%; in [11], 63.6%; in [12] it was 73.4%. Also, the growth is 85% in test [13]; 89.8% in [14]; 70.2% in [15]; 69% in test [16]; 81.2% in test [17]; 85.6% in test [18]. Further, in test [19], the growth was 49.3%.
For the compound `Cn1cc(-c2cc3nc(-c4cn(C)c5ncccc45)cc(N)n3n2)c2ccccc21`, the growth is -28.8% (active) in [1]; -19.1% (active) in [2]; 10.2% in test [3]; 48.9% in [4]; 3.01% (active) in test [5]; 42.8% in test [6]. Also, the growth is 0.888% (active) in [7]; 6.85% (active) in test [8]; -13% (active) in test [9]; 31.2% in test [10]; 35.1% in test [11]; -34.7% (active) in [12]. Also, the growth in [13] was 29.7%; in [14], 20.2%; in test [16] it was -20% (active); in [17], 5.15% (active); in test [18], 36.2%; in test [19], -24.7% (active).
In the case of `NS(=O)(=O)c1ccc(N=Nc2c(O)n(CC(=O)Nc3ccccc3Cl)c3ccccc23)cc1`, the growth in test [1] is 26.9%; in test [2], 29%; in [3], 1.19% (active); in test [4], 56.3%; in test [5], 53%; in [6], 36.7%. For the same compound, the growth in [7] was 18%; in test [8], 21.3%; in test [9], 50.5%; in test [10] it was 30.4%; in [11], 19.7%; in [12], -4.12% (active). The growth in test [13] was 34.5%; in [14], 24.5%; in [15] it was 6% (active); in [16] it was 8.6% (active); in [17] it was 28.3%; in test [18] it was 17.1%. For the same compound, in test [19], the growth was 26.3%.
`COc1ccc(C(=O)/C=C/c2ccc(OCc3ccc(F)cc3)c(OC)c2)cc1OC`: the growth in [1] was 7.52% (active); in test [2], 1.35% (active); in test [3], -7.27% (active); in test [4], 1.16% (active); in test [5], 17.3%; in [6], 40.2%. Also, the growth in [7] was 17.5%; in test [8], 18.2%; in [9], 84.7%; in test [10] it was 11%; in test [11], 26.8%; in test [12], -1.79% (active). Besides, the growth is 7.77% (active) in [13]; 7.65% (active) in test [14]; 7.56% (active) in test [15]; 8.63% (active) in test [16]; 16.8% in test [17]; 14% in test [18]. Besides, the growth in test [19] was 8.91% (active).
